Screens (PubChem BioAssay)
hgDAF-12 ag – hgDAF-12 agonism, primary luciferase screen | HEK293 GAL4-hgDAF12 UAS-luciferase reporter, agonist luminescence; normalized to butyrate control | activation, % at 6.8 µM | 370,000 compounds, 1.8% hits | AID 687014;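 active = activation above a cutoff set at the mean of all screened compounds plus 3 SD, cut at about 10% in these data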;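 note: 0% = DMSO wells and 100% = sodium butyrate wells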
hcDAF12 agonist – H. contortus DAF-12 activation, primary screen | 370,000 compounds, 1.4% hits | HEK293 hcDAF-12 lit1-tk-luc reporter, luminescence; 0% DMSO, 100% Δ7-dafachronic acid | activation, % at 6.8 µM | AID 652067;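 active = activation above the mean of all tested compounds plus 3 SD, cut at about 5.5% in these data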;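 note: 100% = response to 3 µM Δ7-dafachronic acid high control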
DAX1 inh-1 – inhibitors of human orphan nuclear receptor DAX1 (NR0B1). HEK293 Gal4-DAX1 luciferase reporter, luminescence. inhibition, % at 6.75 µM. 340,000 compounds, 0.99% hits;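 active = inhibition above the mean over all tested compounds plus 3 SD, cut at about 4.2% in these data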;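 note: 0% = DAX1-transfected cells with DMSO and 100% = empty-vector control cells with DMSO; inhibition shows as a rise in luminescence from relieved DAX1 repression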
Target sequence (P51843 207-470 limits assumed): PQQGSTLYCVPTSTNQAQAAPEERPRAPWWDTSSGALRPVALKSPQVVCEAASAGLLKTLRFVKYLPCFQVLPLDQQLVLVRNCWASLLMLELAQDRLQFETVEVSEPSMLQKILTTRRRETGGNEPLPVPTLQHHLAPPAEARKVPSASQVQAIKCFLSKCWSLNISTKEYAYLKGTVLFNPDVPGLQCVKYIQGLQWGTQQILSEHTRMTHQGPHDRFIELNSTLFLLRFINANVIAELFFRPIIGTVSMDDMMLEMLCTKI
ssDAF-12 act – activators of S. stercoralis DAF-12 nuclear receptor | HEK293 ssDAF-12/GRIP1 lit1-tk-luc reporter, luminescence; % of 3 µM dafachronic acid response | activation, % at 6.8 µM | 370,000 compounds, 1% hits | AID 652126;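 active = activation above the mean over all tested compounds plus 3 SD, cut at about 0.9% in these data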;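 note: 0% = DMSO-only wells and 100% = 3 µM delta7-dafachronic acid wells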
DAX1 inh-2 – DAX1 (NR0B1) inhibition, primary screen. HEK293T StAR-luciferase reporter, SF-1/DAX-1 repression relief. inhibition, % at 6.8 µM. 370,000 compounds, 1.1% hits;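 active = inhibition above the mean over all tested compounds plus 3 SD, cut at about 3.6% in these data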;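 note: 0% = DAX-1 cells with DMSO and 100% = cells lacking DAX-1 with DMSO; higher inhibition means more luminescence from relief of DAX-1 repression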
Numbers without * were called inactive; · = no result shown. Hits are enriched below; roughly 4.1% of the tested compounds scored in any of these assays.

SMILES | hgDAF-12 ag | hcDAF12 agonist | DAX1 inh-1 | ssDAF-12 act | DAX1 inh-2
CCOc1ccc(NC(=O)c2ccc(OC)cc2)cc1 | 13* | 0 | -1 | -1 | 1
Brc1ccc2nc(-c3ccc(CN4CCC(c5nc6ccccc6[nH]5)CC4)cc3)c(-c3ccccc3)nc2c1 | 0 | -4 | · | -2 | -4
COc1cc2ccc(=O)oc2cc1O | -4 | -1 | 5.1* | -2 | 0
COC(=O)[C@]12C[C@H](CC(=O)N3CCN(C(=O)c4ccco4)CC3)C(=O)N(CCC3=CCCCC3)C1=C[C@H](C(C)C)O[C@@H]2C1CC1 | 0 | -1 | · | -2 | 0
COc1ccc(-c2nc3ccccn3c2C=O)cc1 | 10 | 5.7* | -1 | 0 | 1
O=C(Nc1ccc(N2CCOCC2)c(Cl)c1)c1ccc(Cl)cc1 | 0 | 0 | -1 | -1 | 0
O=C(CCCC(=O)c1ccc(O)cc1)c1ccc(O)cc1 | 11* | 4 | 2 | 1 | 2
CCCCCCN1CCS(=O)(=O)N(Cc2ccc(OC)cc2)C(C(=O)OC)C1 (configuration not stated) | -1 | -3 | · | -2 | -1
COc1ccc(CN2C(=O)c3ccnn3CC2(C)c2nnnn2-c2c(C)cccc2C)cc1 (configuration not stated) | 2 | 0 | · | -1 | 0
Brc1cccc(/C=N\n2cnnc2)c1 | 0 | -1 | 2 | -2 | 0
CCc1cc(C(=O)NNC(=S)Nc2cccc(C)c2)cs1 | 6 | 1 | 2 | -1 | 2
C[C@@H]1C=CCCO[C@]12C(=O)N(Cc1ccc(F)cc1)c1ccccc12 | -3 | -1 | · | -1 | 1
Cc1c(C)c2ccc(OCC(=O)N3CCC(C(=O)O)CC3)cc2oc1=O | 0 | -1 | 3 | -1 | 1
Cc1ccc(C)c(OCC(=O)Nc2nonc2NC(=O)COc2cc(C)ccc2C)c1 | -3 | 1 | 5.3* | 0 | 0
COc1ccc(N2C(=O)c3n[nH]c(C(C)C)c3C2c2ccc(F)cc2)cc1 (configuration not stated) | 0 | -2 | · | -1 | 0
CCN1CCN(c2ccc(NC(=O)c3ccco3)cc2Cl)CC1 | 7 | 1 | 1 | 0 | 1
O=C(Nc1ccc(CN2CCOCC2)cc1)c1ccco1 | 7 | 5.6* | 2 | 0 | 2
Oc1ccc(Br)cc1-c1cc(-c2ccccc2F)[nH]n1 | 5 | 5.8* | 0 | 0 | 1
CC(c1ccccc1)N1CC[C@H]2C=CC[C@@H](C(=O)Nc3ccc(F)c(F)c3)[C@H]2C1=O (some centres not stated) | -1 | 1 | · | -1 | ·
Cc1ccn(C(C)CC(=O)N2CCc3ccccc32)n1 (configuration not stated) | 3 | 6.2* | 0 | 0 | 1
CCNC(=O)c1ccc(NC(=O)CC2SC(N3CCCC3)=NC2=O)cc1 (configuration not stated) | 0 | 2 | 0 | 1.1* | 0
NC1=NC(=O)/C(=C/c2ccccc2OS(=O)(=O)c2ccccc2)S1 | 0 | -1 | -2 | -1 | -1
CC(CNC(=O)COC(=O)c1cccs1)c1ccccc1 (configuration not stated) | 1 | 0 | 1 | -1 | -2
COC(=O)[C@]12C[C@H](CC(=O)N3CCC(c4ccccc4)CC3)C(=O)N(CCC3=CCCCC3)C1=C[C@H](C1CCCC1)O[C@@H]2C | -1 | 0 | · | -1 | -1
CS(=O)(=O)N1CCC[C@]2(CC[C@H](CCC#N)O2)C1 | 2 | -1 | · | -1 | 1
SMILES | hgDAF-12 ag | hcDAF12 agonist | DAX1 inh-1 | ssDAF-12 act | DAX1 inh-2
CCc1ccc(N2CN=c3s/c(=C\c4ccccc4)c(=O)n3C2)cc1 | 1 | -3 | 5.3* | -2 | 0
COc1cc(C2C(C#N)=C(N)Oc3cc4c(cc32)OCO4)cc(OC)c1OC (configuration not stated) | -1 | 0 | 1 | -1 | 4.4*
CC(C)[C@H](NC(=O)[C@@H]1Cc2c([nH]c3ccccc23)C2c3ccccc3C(=O)N21)C(=O)N1CCC[C@@H]1C(=O)O (some centres not stated) | 1 | 5.7* | 4 | 0 | -1
CCN(C(=O)[C@@H](C1CC1)[C@@H](O)c1ccc(Cl)cc1)c1ccccc1 | 3 | -2 | · | -1 | 0
O=C(Cc1ccccc1[N+](=O)[O-])N1CCc2ccccc2C1 | 11* | 4 | 0 | 1.1* | 1
CC(C)CNC(=S)NC(=O)c1ccc(Cl)cc1Cl | 5 | 1 | -1 | -1 | 0
O=C(CCc1ccccc1)Nc1ccccc1 | 2 | 0 | 1 | 0 | 1
COC(=O)C1=C(C)N(C)C(=NCc2ccccc2)NC1c1cccc(Cl)c1 (configuration not stated) | 1 | 0 | · | -1 | 0
COc1ccc(-c2nc(-c3cccnc3)no2)cc1 | 11* | 5 | 1 | 1.3* | 3
O=C(Cn1nnc(-c2ccccc2)n1)Nc1ccc2c(c1)OCO2 | 1 | 1 | 0 | -1 | 1
O=C1NCCNC1(c1c[nH]c2ccccc12)C(F)(F)F (configuration not stated) | 3 | 5 | 1 | 1.4* | 0
Cc1ccc(OCC(O)CN2C(=O)NC(C)(C)C2=O)cc1C (configuration not stated) | 11* | 0 | -1 | -1 | -1
CCOC(=O)C(C)On1c(-c2ccccc2)nc2ccc([N+](=O)[O-])cc21 (configuration not stated) | 12* | 0 | 4 | -1 | 1
O=C(NC(=S)Nc1ccccc1[N+](=O)[O-])c1ccccc1Cl | 7 | 0 | 0 | -1 | 1
O=C(NC(Cc1ccccc1)C(=O)O)c1ccccc1 (configuration not stated) | 2 | 0 | -1 | 0 | -1
CC(C)N1CCCCC(NC(=O)COCc2ccccc2)C1=O (configuration not stated) | -3 | -1 | · | 0 | 0
Cc1ccc(Nc2ccc(N3CCN(c4ccc([N+](=O)[O-])cc4)CC3)nn2)cc1 | -3 | -1 | 4.5* | -1 | 0
COc1ccc2cc(C(=O)NCc3ccco3)c(=Nc3ccc(C(=O)O)cc3)oc2c1 | 11* | 5 | -1 | 0 | 1
O=C(O)c1ccc(COc2ccc3ccccc3c2/C=C2/NC(=O)N(c3ccccc3)C2=O)cc1 | -2 | 2 | -1 | 1.0* | 1
O=C(Nc1nc2ccc([N+](=O)[O-])cc2s1)c1ccco1 | 8 | 2 | · | 0 | 4.2*
O=C(CSc1nnc(-c2ccc(O)cc2)o1)Nc1ccc2c(c1)OCCO2 | 8 | 2 | 0 | -1 | 3.6*
O=C(O)COn1c(-c2ccc(Cl)cc2)nc2ccc(Cl)cc21 | 5 | 6.2* | 1 | 0 | 1
CCOc1ccc(-n2c(SCC(=O)Nc3ccc(S(=O)(=O)Nc4nccs4)cc3)nnc2-c2ccco2)cc1 | -1 | -4 | · | -1 | 1
Cc1ccc(NC(=O)C(=O)c2ccc(C)cc2)cc1 | 12* | 3 | 1 | 0 | 2
